Results published in PubChem BioAssay (NCI).
The panel holds about 83,000 compounds, 20% with a hit somewhere; the sample as a whole holds those more often.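 Cell lines were cultured in 96-well plates, exposed to a single compound concentration, and assessed for percent growth 48 hours later.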 Activity calls are given as the source filed them. The calls were made as follows: active = growth percent below 10; inactive = the rest.

Legend:
Test in all cases: NCI-60 one-dose screen, 48 h (100 = growth as untreated, 0 = no growth, -100 = all killed)
Conditions in all cases: 10 µM unless noted
SK-MEL-2 melanoma = system: SK-MEL-2 melanoma
EKVX NSCLC = system: EKVX NSCLC
SN12C renal = system: SN12C renal
UO-31 renal = system: UO-31 renal
TK-10 renal = system: TK-10 renal
ACHN renal = system: ACHN renal
CAKI-1 renal = system: CAKI-1 renal
A498 renal = system: A498 renal
CCRF-CEM leukemia = system: CCRF-CEM leukemia
MOLT-4 leukemia = system: MOLT-4 leukemia
SR leukemia = system: SR leukemia
RPMI-8226 leukemia = system: RPMI-8226 leukemia
OVCAR-8 ovarian = system: OVCAR-8 ovarian
OVCAR-5 ovarian = system: OVCAR-5 ovarian
OVCAR-4 ovarian = system: OVCAR-4 ovarian
SK-OV-3 ovarian = system: SK-OV-3 ovarian
IGROV1 ovarian = system: IGROV1 ovarian
OVCAR-3 ovarian = system: OVCAR-3 ovarian
NCI/ADR-RES ovarian = system: NCI/ADR-RES ovarian
HS 578T breast = system: HS 578T breast

Measured: growth

C=C1CC[C@@H]2[C@]3(C)COC(c4ccccc4)O[C@@H]3CC[C@@]2(C)[C@@H]1C/C=C1/C(=O)OC[C@H]1O (some centres not stated)
inactive: SK-MEL-2 melanoma 93.3% | EKVX NSCLC 100% | SN12C renal 79.9% | UO-31 renal 75.7% | TK-10 renal 109% | ACHN renal 100% | CAKI-1 renal 83.7% | A498 renal 109% | MOLT-4 leukemia 84% | SR leukemia 36.9% | RPMI-8226 leukemia 28.2% | OVCAR-8 ovarian 56.6% | OVCAR-5 ovarian 105% | OVCAR-4 ovarian 83.4% | SK-OV-3 ovarian 119% | IGROV1 ovarian 89.3% | OVCAR-3 ovarian 63.8% | NCI/ADR-RES ovarian 57%
active: CCRF-CEM leukemia 9.03%

NC(N)=Nc1ccc(Oc2cccc(Nc3ccc(Cl)c(C(F)(F)F)c3)c2)cc1
inactive: SK-MEL-2 melanoma 83.7% | EKVX NSCLC 36.1% | SN12C renal 27.1% | UO-31 renal 76.2% | TK-10 renal 82.6% | ACHN renal 74% | CAKI-1 renal 39.8% | A498 renal 36.7% | CCRF-CEM leukemia 17.5% | MOLT-4 leukemia 17.8% | RPMI-8226 leukemia 33.7% | OVCAR-8 ovarian 68.6% | OVCAR-5 ovarian 58.8% | OVCAR-4 ovarian 55.6% | SK-OV-3 ovarian 82.6% | IGROV1 ovarian 17.2% | OVCAR-3 ovarian 35% | NCI/ADR-RES ovarian 91.6%
active: SR leukemia -26.4%

COc1ccc2[nH]cc(-c3csc4nc(-c5ccccc5)cn34)c2c1
inactive: EKVX NSCLC 35.8% | SN12C renal 40.2% | UO-31 renal 33.2% | TK-10 renal 75.6% | ACHN renal 38.6% | CAKI-1 renal 26.3% | CCRF-CEM leukemia 16.2% | MOLT-4 leukemia 19.7% | SR leukemia 20.1% | OVCAR-8 ovarian 24.1% | OVCAR-5 ovarian 46.2% | OVCAR-4 ovarian 56.5% | SK-OV-3 ovarian 16.1% | IGROV1 ovarian 41.6%
active: SK-MEL-2 melanoma -5.6% | A498 renal -19.7% | RPMI-8226 leukemia 5.78% | HS 578T breast -3.7% | NCI/ADR-RES ovarian 5.97%

Nc1nc(N)c2c(n1)NC(c1ccc(Cl)cc1)CC(c1ccc(Nc3nc(NCCO)nc(N4CCOCC4)n3)cc1)=N2 (configuration not stated)
active: SR leukemia 8.95%
inactive: SK-MEL-2 melanoma 88.2% | EKVX NSCLC 89.8% | SN12C renal 82.1% | UO-31 renal 84.4% | TK-10 renal 103% | ACHN renal 93.7% | CAKI-1 renal 97.2% | A498 renal 90.6% | CCRF-CEM leukemia 48.2% | MOLT-4 leukemia 45.5% | RPMI-8226 leukemia 38.9% | OVCAR-8 ovarian 72% | OVCAR-5 ovarian 96.7% | OVCAR-4 ovarian 93.8% | SK-OV-3 ovarian 103% | IGROV1 ovarian 78.8% | OVCAR-3 ovarian 73.2% | NCI/ADR-RES ovarian 97.3%

FC(F)(F)c1cc(Nc2cccc(Oc3ccc(NC4=NCCN4)nc3)c2)ccc1Cl
inactive: EKVX NSCLC 12.6% | UO-31 renal 21.9% | TK-10 renal 27.5% | CAKI-1 renal 16.2% | A498 renal 37.9% | CCRF-CEM leukemia 14.6% | OVCAR-8 ovarian 30.8% | OVCAR-4 ovarian 28.2% | SK-OV-3 ovarian 71% | HS 578T breast 39.7%
active: SK-MEL-2 melanoma 5.11% | SN12C renal -24.8% | ACHN renal 1.37% | MOLT-4 leukemia 9.2% | SR leukemia -28.1% | RPMI-8226 leukemia -37.6% | OVCAR-5 ovarian 3.8% | IGROV1 ovarian -1.17% | NCI/ADR-RES ovarian -10.6%

C=C(C=O)[C@@H]1CC[C@]2(C)[C@H](C(=O)C=C3[C@H]4C[C@](C)(C(=O)OC)CC[C@]4(C)CC[C@]32C)[C@@]1(C)CCC#N
inactive: EKVX NSCLC 47.7% | SN12C renal 12.8% | TK-10 renal 48.9% | A498 renal 115% | CCRF-CEM leukemia 10.2% | OVCAR-8 ovarian 13.5% | OVCAR-4 ovarian 20.6% | SK-OV-3 ovarian 102%
active: SK-MEL-2 melanoma -22.3% | UO-31 renal -91.5% | ACHN renal -12.5% | CAKI-1 renal 7.53% | MOLT-4 leukemia 0.0515% | SR leukemia -9.31% | RPMI-8226 leukemia -16.5% | OVCAR-5 ovarian -25.7% | IGROV1 ovarian 2.58% | HS 578T breast -2.47% | NCI/ADR-RES ovarian -24.3%

CC(C)(C)c1ccc(C(=O)Nc2sc3c(c2C(N)=O)CC/C(=N\O)C3)cc1
inactive: EKVX NSCLC 25.9% | SN12C renal 21.5% | TK-10 renal 32% | ACHN renal 12.2% | CAKI-1 renal 12.7% | A498 renal 34.6% | CCRF-CEM leukemia 10.1% | MOLT-4 leukemia 15% | OVCAR-8 ovarian 15.8% | OVCAR-5 ovarian 26.6% | OVCAR-4 ovarian 10% | SK-OV-3 ovarian 35.1% | IGROV1 ovarian 27.6% | HS 578T breast 38.7% | NCI/ADR-RES ovarian 11.7%
active: SK-MEL-2 melanoma -3.77% | UO-31 renal -33.7% | SR leukemia 6.35% | RPMI-8226 leukemia -16.7%

COc1ccc([C@H]2c3[nH]c4ccccc4c3C[C@H]3C(=O)N(C4CCN(Cc5c(Cl)cccc5Cl)CC4)CC(=O)N23)c(OC)c1
inactive: SK-MEL-2 melanoma 103% | EKVX NSCLC 86.2% | SN12C renal 91% | UO-31 renal 53.7% | TK-10 renal 110% | ACHN renal 86.8% | CAKI-1 renal 73.4% | A498 renal 128% | CCRF-CEM leukemia 94.6% | MOLT-4 leukemia 86.2% | SR leukemia 85% | RPMI-8226 leukemia 89.9% | OVCAR-8 ovarian 97.5% | OVCAR-5 ovarian 96.7% | OVCAR-4 ovarian 97.2% | SK-OV-3 ovarian 117% | IGROV1 ovarian 78.9% | OVCAR-3 ovarian 103% | NCI/ADR-RES ovarian 90.5%
